Assay results published in the supplement of paper PMC11537057.
Structures can show the parent of a compound that is named as a salt. About 15 (0.9%) of roughly 1,700 compounds showed activity.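 The calls were made as follows: active = infection cut by 80% or more with cell growth above 90% in both runs; inactive = the rest.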 The entries come from a sample that favours actives as a whole.

What follows are molecules tested on HSV-1 strain 17 YFP-ICP4 in A549 (assay: HSV-1 infection relative to DMSO (ICP4-YFP per H2B-RFP signal); higher = more viral infection (less antiviral activity), active = hit call of the paper). Conditions: 10 µM; 48 h; MOI: 0.1.
Method: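 Selleck FDA-approved library (L1300) screened in duplicate at 10 µM on A549 H2B-mRuby cells in 384-well plates, infected with HSV-1 strain 17 YFP-ICP4 at MOI 0.1 one hour before drug addition. Imaged after 2 days at 37°C. Cell growth (H2B-RFP) and infection (ICP4-YFP) are expressed as % of DMSO-treated wells. Hits: growth >90% and infection <20% of DMSO.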

Compound	HSV-1 infection
Cc1ccccc1C(=O)Nc1ccc(C(=O)N2CCCC(O)c3cc(Cl)ccc32)c(C)c1 (stereo not given) [Tolvaptan]	68% (inactive)
Cc1[nH]c2ccccc2c1CCNCc1ccc(/C=C/C(=O)NO)cc1 [Panobinostat (LBH589)]	34.1% (inactive)
CC(C)C[C@H](NC(=O)[C@@H](NC(=O)c1cccc(-c2ccccc2)n1)[C@@H](C)O)B(O)O	106% (inactive)
CN(C(=O)c1ccc(F)cc1C(F)(F)F)C1CCN(c2nnc(-c3ccnn3C)c3ccccc23)CC1	113% (inactive)
O=c1[nH]c(=O)n([C@H]2C[C@H](O)[C@@H](CO)O2)cc1/C=C/Br [Brivudine]	2.36% (active)
Cc1cn([C@H]2O[C@@H](CO)[C@H](O)[C@H]2F)c(=O)[nH]c1=O [Clevudine]	114% (inactive)
O=c1[nH]c(=O)n([C@H]2C[C@H](O)[C@@H](CO)O2)cc1I [Idoxuridine]	2.44% (active)
Cc1cn([C@@H]2C[C@@H](O)[C@H](CO)O2)c(=O)[nH]c1=O [Telbivudine]	139% (inactive)
O=c1[nH]c(=O)n([C@H]2C[C@H](O)[C@@H](CO)O2)cc1C(F)(F)F [Trifluridine]	20.6% (inactive)
Cc1cn([C@H]2C[C@H](N=[N+]=[N-])[C@@H](CO)O2)c(=O)[nH]c1=O [Zidovudine]	89.6% (inactive)
CCNC1(C(N)=O)CCN(c2ncnc3c2nc(-c2ccccc2Cl)n3-c2ccc(Cl)cc2)CC1	105% (inactive)
O=C1C(CC[S+]([O-])c2ccccc2)C(=O)N(c2ccccc2)N1c1ccccc1 (racemic) [(+/-)-Sulfinpyrazone]	111% (inactive)
C=CN1CCCC1=O.II [Povidone iodine]	108% (inactive)
CCCCCOc1ccccc1/C(=C\SC)n1ccnc1 [Neticonazole Hydrochloride]	61.4% (inactive)
CC(C)(C)C#Cc1cc(N(C(=O)[C@H]2CC[C@H](C)CC2)[C@H]2CC[C@H](O)CC2)c(C(=O)O)s1 [Lomibuvir (VX-222, VCH-222)]	130% (inactive)
COc1cc2c(cc1OC)CN(CCc1ccc(NC(=O)c3cccc4c(=O)c5cccc(OC)c5[nH]c34)cc1)CC2	135% (inactive)
COC(=O)N[C@H](C(=O)N1CC2(CC2)C[C@H]1c1nc(-c2ccc3c(c2)C(F)(F)c2cc(-c4ccc5[nH]c([C@@H]6[C@H]7CC[C@H](C7)N6C(=O)[C@@H](NC(=O)OC)C(C)C)nc5c4)ccc2-3)c[nH]1)C(C)C [Ledipasvir (GS5885)]	105% (inactive)
CCCCC[C@](C)(O)/C=C/[C@@H]1[C@@H](C/C=C\CCCC(=O)O)[C@@H](O)C[C@H]1O [Carboprost]	117% (inactive)
Nc1ncn([C@@H]2O[C@H](CO)[C@@H](O)[C@H]2O)c(=O)n1 [Azacitidine]	5.54% (active)
NC(=O)c1ncn([C@@H]2O[C@H](CO)[C@@H](O)[C@H]2O)c1O [Mizoribine]	89.7% (inactive)
NC(=O)c1ncn([C@@H]2O[C@H](CO)[C@@H](O)[C@H]2O)c1N [AICAR (Acadesine)]	67.6% (inactive)
Nc1ncn([C@H]2C[C@H](O)[C@@H](CO)O2)c(=O)n1 [Decitabine]	7.64% (active)
Nc1nc(Cl)nc2c1ncn2[C@H]1C[C@H](O)[C@@H](CO)O1 [Cladribine]	22.3% (inactive)

Compound	HSV-1 infection
Nc1ccn([C@H]2CC[C@@H](CO)O2)c(=O)n1 [Zalcitabine]	98.8% (inactive)
CC#CC(=O)N1CCC[C@H]1c1nc(-c2ccc(C(=O)Nc3ccccn3)cc2)c2c(N)nccn12 [Acalabrutinib (ACP-196)]	98.3% (inactive)
CNC(=O)CN(CCN(CCN(CC(=O)[O-])CC(=O)NC)CC(=O)[O-])CC(=O)[O-].O.[Gd+3] [Gadodiamide Hydrate]	108% (inactive)
COc1ccc(C[C@@H](C)NC[C@H](O)c2ccc(O)c(NC=O)c2)cc1 [Arformoterol Tartrate]	112% (inactive)
Cn1cnc2c(F)c(Nc3ccc(Br)cc3Cl)c(C(=O)NOCCO)cc21 [Selumetinib (AZD6244)]	52.5% (inactive)
CNCc1cc(-c2ccccc2F)n(S(=O)(=O)c2cccnc2)c1 [Vonoprazan Fumarate (TAK-438)]	95.8% (inactive)
CCCNS(=O)(=O)Nc1ncnc(OCCOc2ncc(Br)cn2)c1-c1ccc(Br)cc1 [Macitentan]	93.1% (inactive)
C[C@@H](O)[C@H]1C(=O)N2C(C(=O)OCOC(=O)C(C)(C)C)=C(SC3CN(C4=NCCS4)C3)[C@H](C)[C@H]12 [Tebipenem Pivoxil]	92.2% (inactive)
CC1CCC(C(C)C)C(O)C1 (single isomer, unassigned; (-)) [(-)-Menthol]	99.1% (inactive)
CC(C)[C@H](N)C(=O)OCC(CO)OCn1cnc2c(=O)[nH]c(N)nc21 (stereo not given in full) [Valganciclovir HCl]	2.02% (active)
CC(C)[C@H](N)C(=O)OCCOCn1cnc2c(=O)nc(N)[nH]c21 [Valaciclovir HCl]	4.82% (active)
Nc1nc2c(ncn2COCCO)c(=O)[nH]1 [Aciclovir]	3.03% (active)
C[C@H](Cn1cnc2c(N)ncnc21)OCP(=O)(O)O [Tenofovir]	119% (inactive)
Nc1nc2c(ncn2COC(CO)CO)c(=O)[nH]1 [Ganciclovir]	2.93% (active)
Nc1ccn(C[C@@H](CO)OCP(=O)(O)O)c(=O)n1 [Cidofovir]	45.8% (inactive)
O=c1[nH]cnc2c1ncn2[C@@H]1O[C@H](CO)[C@@H](O)[C@H]1O [Inosine]	82.6% (inactive)
C=C1[C@H](CO)[C@@H](O)C[C@@H]1n1cnc2c(=O)[nH]c(N)nc21 [Entecavir]	7.02% (active)
O=c1[nH]cnc2c1ncn2[C@H]1CC[C@@H](CO)O1 [Didanosine]	112% (inactive)
C=C1[C@H](CO)[C@@H](O)C[C@@H]1n1cnc2c(=O)[nH]c(N)nc21 [Entecavir Hydrate]	12.1% (active)
N/N=c1\[nH][nH]/c(=N\N)c2ccccc12 [Dihydralazine sulphate]	123% (inactive)
C1CNCCNCCNCCN1 [Cyclen]	105% (inactive)
C=C1CCN([C@H](C)[C@](O)(Cn2cncn2)c2ccc(F)cc2F)CC1 [Efinaconazole]	93.8% (inactive)
